697 NFkB inh = lowers PMA/ionomycin-induced NF-kB signal in 697 B cells; 697 B-cell NF-kB luciferase reporter, 16 h; 330,000 tested, 0.33% active; inhibition, % at 4 µM; in the data active means inhibition above about 35%
Jurkat NFkB inh = inhibitors of the PMA/ionomycin-induced NF-kB reporter in Jurkat cells. PMA/ionomycin-induced NF-kB luciferase reporter, luminescence. inhibition, % at 4 µM. 330,000 tested, 0.53% active; in the data active means inhibition above about 50%
Shn3 inh set2 = Schnurri-3 reporter inhibition in Clone20 osteoblasts; Clone20 osteoblast Shn3 3'UTR firefly luciferase, 24 h; inhibition, % at 12.5 µM; 360,000 tested, 0.52% active; AID 588674;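 active means mean inhibition of at least 75% with every replicate also reaching 75%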;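 further: 0% = median of neutral control wells and 100% = pilot-screen positive control compound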
Gli-Sufu antag = blocks Gli-Sufu signaling in a luciferase reporter | inhibition, % at 5 µM | 340,000 tested, 0.74% active | Sufu-KO-LIGHT fibroblasts, Gli luciferase reporter luminescence;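 active means inhibition above about 55%, limit read from the data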;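 further: 0% = DMSO-treated cells and 100% = wells with medium but no cells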
TAG inh = triacylglycerol accumulation inhibition. inhibition, % at 12.5 µM. 230,000 tested, 0.66% active. AID 651582. H9c2 cells, Nile Red lipid (TAG) fluorescence; cells loaded with 200 µM oleic acid;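 active means pattern-corrected inhibition of lipid staining of at least 50% with the nuclear-stain viability signal not falling by more than 50%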;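 further: 0% = DMSO wells and 100% = triacsin C control wells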
aSyn UTR inh = 5' untranslated region of α-synuclein, MLPCN primary screen. 300,000 tested, 0.82% active. inhibition, % (tested at 7.5 µM). alpha-synuclein 5'UTR reporter, inhibitor activity; in the data active means inhibition above about 60%;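 further: H4 neuroglioblastoma cells stably carrying SNCA 5'UTR luciferase fusion; 0% = DMSO wells and 100% = positive control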
Gli antag conf = Gli-SUFU antagonism confirmation, single concentration. shares compounds with Gli-Sufu antag. Sufu-KO-LIGHT cells, Gli luciferase reporter, luminescence. inhibition, % at 5 µM. 2,500 tested, 40% active. AID 602428;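 active means mean inhibition at 5 µM reaching about 45%, limit read from the data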;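 further: plate controls were DMSO-treated cells for no effect and wells lacking cells for full effect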
SufuKO cytotox = counter-screen for Gli-SUFU antagonists: cytotoxicity. shares compounds with Gli-Sufu antag. Sufu-KO-LIGHT cells cytotoxicity, ATP luminescence. cytotoxicity, % at 5 µM. 2,500 tested, 32% active;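 active means mean cytotoxicity at 5 µM above about 25%, limit read from the data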;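 further: cells exposed to compound overnight for roughly 16 to 18 hours; plate controls were DMSO wells with cells for no effect and medium without cells for full effect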
Wnt3a cs = counter-screen for Gli-SUFU antagonists: Wnt3a reporter inhibition; shares compounds with Gli-Sufu antag; Wnt-LIGHT cells, Wnt3a-driven luciferase reporter, luminescence; inhibition, % at 6.25 µM; 2,500 tested, 20% active;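 active means mean inhibition above about 25%, limit read from the data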
* marks the source's active call; other numbers are inactive results; ? = inconclusive; · = no result shown. The list is not random: actives were taken first. Their share in the collection is about 2.3%.

SMILES	697 NFkB inh	Jurkat NFkB inh	Shn3 inh set2	Gli-Sufu antag	TAG inh	aSyn UTR inh	Gli antag conf	SufuKO cytotox	Wnt3a cs
Cc1ccc2cc(C)c(NCCO)nc2c1	-13	-15	2	-2	-8	6	·	·	·
CCOc1ccc(-c2nc(-c3cccnc3)no2)cc1	-219	-99	-22	-116	-14	-12	·	·	·
C=C(C)CSc1nnc([C@@H](NC(=O)OC(C)(C)C)C(C)CC)o1 (stereo partly drawn)	-32	0	21	94*	·	3	20	13	-31
CC(C)OC(=O)/C(C#N)=C/c1cn(C)c2ccccc12	9	-7	1	0	-3	-58	·	·	·
COC(=O)c1ccc(OCC(O)CN2CCc3cc(OC)c(OC)cc3C2c2ccccc2)cc1 (stereo not drawn)	2	18	79	58*	·	24	27	19	-59
CC(=O)N1CCOc2ccc(S(=O)(=O)NC(C)c3ccccc3)cc21 (stereo not drawn)	-11	2	-7	61*	·	-6	24	-6	1
CC(=O)NS(=O)(=O)c1ccc(NC(=S)NC(=O)C(C)C)cc1	-12	0	7	93*	-2	8	31	5	-14
COc1ccccc1NS(=O)(=O)c1ccc(C)c(NS(=O)(=O)c2cc(C(=O)O)cc(C)c2C)c1	12	-14	-9	-6	10	6	·	·	·
Cc1cc(N2CCCC2=O)cc(C)c1S(=O)(=O)NCCOc1ccc(C(C)(C)C)cc1	-43	6	?	75*	-44	6	72*	44*	-2
COc1ccc(CCN(C(=O)C(F)(F)F)C(C(=O)NC2CCCC2)c2cccs2)cc1 (stereo not drawn)	-37	-6	21	51	·	13	10	21	-10
O=C(c1cccc(S(=O)(=O)N2CCOCC2)c1)N1CCN(S(=O)(=O)c2cccc([N+](=O)[O-])c2)CC1	18	2	-4	1	2	·	·	·	·
O=C(NCCCN1CCOCC1)c1ccc(S(=O)(=O)Nc2ccccc2F)cc1	-10	-8	17	90*	1	-14	14	2	-20
ON=Cc1ccnc2ccccc12	·	·	15	·	-13	·	·	·	·
CCc1c(C(=O)N/N=C/c2ccsc2)csc1C	-19	-9	-2	18	·	-19	·	·	·
CC(=O)Nc1ccc(NC(=O)C2CC(=O)Nc3nc4ccccc4n32)cc1 (stereo not drawn)	-20	8	12	0	-4	24	·	·	·
Cc1nn(CC(C)C)c(Cl)c1C(=O)N(C)CC(=O)Nc1ccc(Cl)cc1	·	·	23	·	6	·	·	·	·
NC(=O)C1CCN(c2oc(-c3ccccc3)nc2S(=O)(=O)c2ccc(Br)cc2)CC1	-17	5	0	5	7	3	·	·	·
COc1ccccc1NC(=O)C1=C(C)Nc2nnnn2C1c1ccccc1OC (stereo not drawn)	-6	8	14	-2	·	12	·	·	·
Cc1cc(C)n2nc(N)c(N=Nc3ccc(Cl)cc3)c2n1	-21	-9	6	81*	·	17	28	16	-37
C[C@@H]1COC(=O)[C@@H](NC(=O)OCC2c3ccccc3-c3ccccc32)C/C=C\C[C@@H](CC(=O)N(CCO)Cc2ccccc2)C(=O)N1	5	19	83	75*	-45	·	70*	21	-4
Cn1cc(CNCc2ccccc2OCC(O)CN2CCc3ccccc3C2)cn1 (stereo not drawn)	9	1	4	55*	-15	-6	29	8	-15
COC(=O)C(C(=O)OC)c1ccc(N)cc1	6	1	-31	3	9	25	·	·	·
O=C(NC(=S)Nc1ccccc1Cl)c1cnn2c(C(F)(F)F)cc(C(F)(F)F)nc12	-28	17	·	56*	14	4	27	11	-15

Screening results: PubChem BioAssay, several laboratories
